Results filed as inconclusive are left out. Active and inactive are the calls of the source. The call rests on the fitted dose curve; in most records, active means well fitted inhibition curve with a large enough effect in the repeat runs; inconclusive means weak or mixed curves; inactive means no such curve, though single readings can be large or run the other way.
Biological target: Cytochrome P450 2D6 (Homo sapiens) (UniProt P10635)
Test: Cytochrome P450 Family 2 Subfamily D Member 6 (CYP2D6) small molecule antagonists: luciferase reporter qHTS assay (AID 1671196); further: nearly all actives have a fitted effect of over 50% in size
Conditions: P450-Glo CYP2D6 enzyme assay, luciferin luminescence, 1 h; series mostly up to 115 µM; activity change, negative = inhibition: at the top concentration
Summary of the method: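 Cell-free P450-Glo system: CYP2D6 with proluciferin substrate was pre-incubated with compound for 10 min, then reacted with NADPH regeneration for 1 h at room temperature. Luciferin product was detected after 20 min, and data were reported as relative luminescence units.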
On the % scale 0 is the no-effect control and ±100 the full control effect; potency means the concentration at half of the fitted maximal effect.

Sequence of Cytochrome P450 2D6 (Homo sapiens) (P10635 whole entry, looked up): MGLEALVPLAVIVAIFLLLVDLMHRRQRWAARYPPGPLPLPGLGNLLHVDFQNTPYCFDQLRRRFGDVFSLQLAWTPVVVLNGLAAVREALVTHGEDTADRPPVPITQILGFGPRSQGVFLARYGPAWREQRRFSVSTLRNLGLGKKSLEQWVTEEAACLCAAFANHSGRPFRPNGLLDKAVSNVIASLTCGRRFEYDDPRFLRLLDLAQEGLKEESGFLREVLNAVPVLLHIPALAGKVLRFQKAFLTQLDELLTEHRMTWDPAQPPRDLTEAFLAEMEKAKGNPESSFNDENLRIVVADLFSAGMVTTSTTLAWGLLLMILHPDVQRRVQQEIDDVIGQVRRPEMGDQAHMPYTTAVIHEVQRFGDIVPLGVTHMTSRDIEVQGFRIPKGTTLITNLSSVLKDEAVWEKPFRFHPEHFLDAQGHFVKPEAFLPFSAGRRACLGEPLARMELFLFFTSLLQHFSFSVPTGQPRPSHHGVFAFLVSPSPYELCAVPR

SMILES	Potency	activity change, negative = inhibition
N#CC(Cl)Cl	61.6 µM (active)	
CC(C)(C)C(O)/C(=C\c1ccc(Cl)cc1Cl)n1cncn1 (stereo not drawn)	34.2 µM (active)	
CN(CCCC(=O)c1cccnc1)N=O		-7.37% (inactive)
O=C(CCCN1CCC2(CC1)C(=O)NCN2c1ccccc1)c1ccc(F)cc1	0.977 µM (active)	
O=c1ssc(Cl)c1Cl	63.3 µM (active)	
COc1cc(N)c(Cl)cc1C(=O)NC1CN2CCC1CC2 (stereo not drawn)	13.8 µM (active)	
C[C@H]1O[C@@H](O[C@H]2[C@@H](O)C[C@H](O[C@H]3[C@@H](O)C[C@H](O[C@H]4CC[C@@]5(C)[C@H](CC[C@@H]6[C@@H]5CC[C@]5(C)[C@@H](C7=CC(=O)OC7)CC[C@]65O)C4)O[C@@H]3C)O[C@@H]2C)C[C@H](O)[C@@H]1O	inactive	
ClC1=C(Cl)C2(Cl)C3C(Cl)C=CC3C1(Cl)C2(Cl)Cl (stereo not drawn)	inactive	
COC12CC[C@@]3(C[C@@H]1C(C)(O)C(C)(C)C)[C@H]1Cc4ccc(O)c5c4[C@@]3(CCN1CC1CC1)[C@H]2O5 (stereo partly drawn)	2.23 µM (active)	
C=CCOC(N)=O		-0.811% (inactive)
O=CC(Br)(Br)Br		-13.9% (inactive)
COCC(=O)N(c1c(C)cccc1C)[C@H](C)C(=O)OC		4.64% (inactive)
Oc1cc(Cl)c(Cl)c(Cl)c1	6.73 µM (active)	
